Among the data in PubChem BioAssay (NCI) are growth inhibition values, retold here.

Molecules are shown by their SMILES. Compounds without any hit were thinned out: in the full panel of roughly 79,000, 15% have a hit. Values without a mark were called inactive. Calls of active or inactive are those of the source. Cut-off read from the data, not from the text of the source: active = growth inhibition above about 70%; inactive = the rest.

Experiment [1] is described as follows: NCI Yeast Anticancer Drug Screen. Data for the rad50 strain (AID 155).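 Note: 0% = growth of vehicle-only cultures of the same strain.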 To be noted: S. cerevisiae rad50 strain growth inhibition, active compounds read high. The method, boiled down:
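Genetically altered yeast (DNA repair pathway); compound treatment; growth inhibition vs vehicle ctrl.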

A short description of experiment [2]: NCI Yeast Anticancer Drug Screen. Data for the mec2-1 strain (AID 157). The conditions noted are these: S. cerevisiae mec2-1 strain, active compounds read high. In outline: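 Cells of the genetically defined mec2-1 yeast strain are incubated with test compound. Inhibition of growth is calculated against vehicle-treated controls.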
Experiment [3] can be described thus: NCI Yeast Anticancer Drug Screen. Data for the sgs1 mgt1 strain (AID 161).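 Note: 0% = growth of cultures given vehicle only.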 To be noted: S. cerevisiae sgs1 mgt1 strain, active compounds read high. The method, boiled down:
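Inhibition of yeast growth, normalised to vehicle-treated controls, is reported for a strain bearing genetic alterations in DNA damage repair.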

Experiment [4] is described as follows: NCI Yeast Anticancer Drug Screen. Data for the cln2 rad14 strain (AID 165).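 Note: 0% = growth equal to vehicle treated cultures.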 The conditions noted are these: S. cerevisiae cln2 rad14 strain, active compounds read high. The method, boiled down:
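The screen exposed genetically defined yeast (cln2 rad14) to test compounds and scored growth inhibition relative to vehicle-treated controls.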

Experiment [5] is described as follows: NCI Yeast Anticancer Drug Screen. Data for the bub3 strain (AID 167). To be noted: S. cerevisiae bub3 mutant strain, active compounds read high. In outline: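 Yeast carrying a defined mutation is treated with each compound, and growth is compared with that of vehicle-exposed cells to give inhibition.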
A short description of experiment [6]: NCI Yeast Anticancer Drug Screen. Data for the mlh1 rad18 strain (AID 175). The conditions noted are these: S. cerevisiae mlh1 rad18 strain growth inhibition, active compounds read high. The method, boiled down: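 Compound-treated yeast growth, normalised to vehicle controls. Strain bears defined DNA repair mutations.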
[7] abbreviates: at 5.0 µM (retest, dose inferred, filed as 0.5).
Where [8] appears, read: at 50.0 µM (retest, dose inferred, filed as 5.0).

As to `CNC(=S)N(C)C(=S)Nn1c(=O)c(C)nn(C)c1=S`, the growth inhibition in experiment [1] (setting [7]) is -24%; in experiment [1] (setting [8]), 59%; in experiment [1] (at 50.0 µM) it was 70.8% (active); in experiment [2] (setting [7]) it was -23%; in experiment [2] (setting [8]), 96% (active); in experiment [2] (at 50.0 µM), 79.7% (active). Further, the growth inhibition in experiment [3] (setting [7]) was -19%; in experiment [3] (setting [8]), 50%; in experiment [3] (at 50.0 µM), 87% (active); in experiment [4] (setting [7]), -3%; in experiment [4] (setting [8]), 66%; in experiment [4] (at 50.0 µM), 57.9%. Further, the growth inhibition in experiment [5] (setting [7]) is -18%; in experiment [5] (setting [8]) it was 77% (active); in experiment [5] (at 50.0 µM) it was 78.4% (active); in experiment [6] (setting [7]), -27%; in experiment [6] (setting [8]), 97% (active); in experiment [6] (at 50.0 µM), 72.5% (active).
As for `COc1ccc2c(ccc[n+]2CC(=O)c2ccc(-c3ccccc3)cc2)c1`, the growth inhibition is -24% in experiment [1] (setting [7]); 5% in experiment [1] (setting [8]); 13.1% in experiment [1] (at 50.0 µM); -5% in experiment [2] (setting [7]); -1% in experiment [2] (setting [8]); 14.8% in experiment [2] (at 50.0 µM). The growth inhibition in experiment [3] (setting [7]) is -20%; in experiment [3] (setting [8]) it was 24%; in experiment [3] (at 50.0 µM), 2.75%; in experiment [4] (setting [7]) it was -2%; in experiment [4] (setting [8]), 5%; in experiment [4] (at 50.0 µM) it was -12.8%. The growth inhibition in experiment [5] (setting [7]) was 3%; in experiment [5] (setting [8]), 8%; in experiment [5] (at 50.0 µM), -2.75%; in experiment [6] (setting [7]) it was -3%; in experiment [6] (setting [8]) it was 12%; in experiment [6] (at 50.0 µM), 40%.
Regarding `Cc1cc(O)n(Cc2ccccc2)c(=O)c1`, the growth inhibition is -151% in experiment [1] (setting [7]); 34% in experiment [1] (setting [8]); 48.5% in experiment [1] (at 50.0 µM); -51% in experiment [2] (setting [7]); -36% in experiment [2] (setting [8]); 9.75% in experiment [2] (at 50.0 µM). The growth inhibition in experiment [3] (setting [7]) is -67%; in experiment [3] (setting [8]), 33%; in experiment [3] (at 50.0 µM), 34.6%; in experiment [4] (setting [7]), -60%; in experiment [4] (setting [8]), -45%; in experiment [4] (at 50.0 µM), -4.75%. The growth inhibition is -70% in experiment [5] (setting [7]); 4% in experiment [5] (setting [8]); 47.9% in experiment [5] (at 50.0 µM); -123% in experiment [6] (setting [7]); 7% in experiment [6] (setting [8]); 67.1% in experiment [6] (at 50.0 µM).
Consider `CC(=O)OC(CCl)C(C)[N+](=O)[O-]` (stereo not drawn), for which the growth inhibition in experiment [1] (setting [7]) is 7%; in experiment [1] (setting [8]), 91% (active); in experiment [1] (at 50.0 µM) it was 90.8% (active); in experiment [2] (setting [7]), 5%; in experiment [2] (setting [8]), 96% (active); in experiment [2] (at 50.0 µM), 98.5% (active). Besides, the growth inhibition was 7% in experiment [3] (setting [7]); 75% (active) in experiment [3] (setting [8]); 46.6% in experiment [3] (at 50.0 µM); 6% in experiment [4] (setting [7]); 83% (active) in experiment [4] (setting [8]); 36.9% in experiment [4] (at 50.0 µM). The growth inhibition was 6% in experiment [5] (setting [7]); 99% (active) in experiment [5] (setting [8]); 97.7% (active) in experiment [5] (at 50.0 µM); 5% in experiment [6] (setting [7]); 86% (active) in experiment [6] (setting [8]); 43.4% in experiment [6] (at 50.0 µM).
Consider `C[N+](C)(C)CCCCCCCCCCC(=O)N/N=C/c1ccc([N+](=O)[O-])o1`, for which the growth inhibition is 6% in experiment [1] (setting [7]); 8% in experiment [1] (setting [8]); 9.85% in experiment [1] (at 50.0 µM); 2% in experiment [2] (setting [7]); 7% in experiment [2] (setting [8]); 4.35% in experiment [2] (at 50.0 µM). Besides, the growth inhibition was 6% in experiment [3] (setting [7]); 18% in experiment [3] (setting [8]); 48.9% in experiment [3] (at 50.0 µM); 2% in experiment [4] (setting [7]); 2% in experiment [4] (setting [8]); 32.3% in experiment [4] (at 50.0 µM). The growth inhibition was 0% in experiment [5] (setting [7]); -3% in experiment [5] (setting [8]); -3.85% in experiment [5] (at 50.0 µM); 9% in experiment [6] (setting [7]); 15% in experiment [6] (setting [8]); 64.6% in experiment [6] (at 50.0 µM).
`O=[N+]([O-])c1ccc(CCCl)c(CCl)c1`: the growth inhibition is -150% in experiment [1] (setting [7]); 94% (active) in experiment [1] (setting [8]); 97.4% (active) in experiment [1] (at 50.0 µM); -48% in experiment [2] (setting [7]); 94% (active) in experiment [2] (setting [8]); 98.8% (active) in experiment [2] (at 50.0 µM). The growth inhibition in experiment [3] (setting [7]) is -51%; in experiment [3] (setting [8]), 91% (active); in experiment [3] (at 50.0 µM), 91% (active); in experiment [4] (setting [7]), -50%; in experiment [4] (setting [8]), 92% (active); in experiment [4] (at 50.0 µM) it was 96.4% (active). Moreover, the growth inhibition in experiment [5] (setting [7]) was -55%; in experiment [5] (setting [8]), 79% (active); in experiment [5] (at 50.0 µM), 90.3% (active); in experiment [6] (setting [7]), -111%; in experiment [6] (setting [8]), 92% (active); in experiment [6] (at 50.0 µM), 89% (active).
